Rows were chosen to be rich in hits. Some 15% of all compounds tested hit in one or more screens of this group.
HCV inh – HCV inhibition; Huh7.5.1 HCVcc-Cre infection, luciferase reporter, 44 h; Potency, µM (top dose mostly 41.8 µM), inactives show at the highest dose activity change, negative = inhibition, usual class: inhibitors; 3.4% of 340,000 active; AID 651820; also: potency is read from the fitted curve at half-maximal effect; % is scaled to controls: 0 for no effect and ±100 for the full control effect
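Infectious HCV cell culture screen: compound-treated cells (1,000/well, pre-plated 4 h) are infected with HCVcc-Cre at roughly 0.5 moi and grown 44 h. Infection is quantified by luciferase signal after 15 min substrate incubation at room temperature.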
SARS PLP yeast – inhibitors of SARS-CoV papain-like protease in yeast. 0.19% of 330,000 active. Potency, µM (doses to about 32.9 µM), inactives show at the highest dose activity, positive = growth rescue, actives largely listed as activators. S. cerevisiae expressing SARS-CoV PLpro, growth rescue; calls by dose curve; also: potency is read from the fitted curve at half-maximal effect; 0% is about no effect; nearly all actives have a fitted effect of over 55% in size
Pf growth 48h – inhibits P. falciparum growth in the first generation, 48 h; P. falciparum luciferase growth in erythrocytes, 48 h; Potency, µM (titrated, usually from 28.7 µM), for the others: at the top dose activity change, negative = inhibition, usual class: inhibitors; 5.9% of 310,000 active; also: potency is read from the fitted curve at half-maximal effect; % is scaled to controls: 0 for no effect and ±100 for the full control effect
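Luciferase-expressing parasites in RBCs, 2% Hct / 0.1% parasitemia final; RPMI 1640 + 0.5% Albumax; 37 C, 5% CO2, one generation; luminescence read-out, lower signal = inhibition.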
HCMV inh – human cytomegalovirus inhibition | 4.5% of 410,000 active | HFF cells, HCMV-luciferase reporter, 72 h; hits give low values | activity change, negative = inhibition, % at 57.5 µM; in the data active = activity change below about -60%; inconclusive = no clear call, values can overlap the other calls; inactive = above about -39%; also: % is scaled to controls: 0 for no effect and ±100 for the full control effect
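Inhibition of viral replication was scored as loss of reporter luminescence in HFFs infected with HCMV-luciferase (MOI 1 PFU/cell) for 72 h; compounds tested at 2 doses, normalized to buffer and Salinomycin controls.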
Sm TGR inh – inhibitors of Schistosoma mansoni thioredoxin glutathione reductase | Q962Y6 | purified TGR, DTNB reduction, TNB absorbance 405 nm | Potency, µM (series often up to 114 µM), without a hit: top-dose activity change, negative = inhibition, actives largely listed as inhibitors | 3% of 360,000 active; also: potency is read from the fitted curve at half-maximal effect; % is scaled to controls: 0 for no effect and ±100 for the full control effect; nearly all actives have a fitted effect of over 60% in size
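Kinetic colorimetric format: TGR-catalysed, NADPH-driven DTNB reduction monitored via TNB absorbance. Enzyme dispensed at 20 nM; compound exposure 15 min at room temperature before reaction start.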
Pf growth 96h – P. falciparum growth inhibition at 96 hours. P. falciparum luciferase reporter growth, 96 h. Potency, µM (series often up to 28.7 µM), without a hit: at the top dose activity change, negative = inhibition, usual class: inhibitors. 6.9% of 320,000 active. AID 504834; also: potency is read from the fitted curve at half-maximal effect; % is scaled to controls: 0 for no effect and ±100 for the full control effect
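96 h incubation, 37 C, 5% CO2, of luciferase-reporter P. falciparum-infected RBCs (2% hematocrit, 0.05% parasitemia final) with test compounds; endpoint luminescence.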
Active calls of the source: *; i = inactive; ? = inconclusive; . = no result shown; ! = not confirmed by another sample; [ ] = another dose, or the depositor's remark. Unless noted, calls follow the shape of the dose curve; as a rule, active = well fitted curve in the direction sought with a large enough effect; inconclusive = small, poorly fitted or top-dose-only effect, or another doubt; inactive = no such curve, though single readings can be large; an effect the other way counts as inactive or inconclusive.

SMILES	HCV inh	SARS PLP yeast	Pf growth 48h	HCMV inh	Sm TGR inh	Pf growth 96h
O=C(CCN1CCC2CCC(C2)C1)c1ccccc1 (stereo unspecified)	16%	.	.	-21	.	.
COc1ccc(N2CC(NC(=O)c3ccc(S(=O)(=O)N4CCCCC4)cc3)CC2=O)cc1 (stereo unspecified)	.	.	.	?	-7%	.
C=CCNC(=S)Nc1cc(C)ccn1	-9%	24%	?	-83*	-7%	4%
O=C(Nc1ccc(C(=O)N2CCN(c3cccc(Cl)c3)CC2)cc1)c1nsc2ccccc12	.	.	.	49	11%	.
CCN(c1ccccc1)S(=O)(=O)c1ccc(N2CCN(c3ccc(OC)cc3)CC2)nc1	7%	5%	.	0	.	.
O=c1[nH]c(CSc2nc3ccccc3[nH]2)nc2c1cnn2-c1ccccc1	?	-3%	-4%	-86*	-2%	?
O=C(NCc1ccccc1)c1ccc(CNS(=O)(=O)c2ccc(Br)cc2)cc1	.	.	.	22	13%	.
C[C@H](NC(=O)c1ccc(Cl)c(S(=O)(=O)N2CCOCC2)c1)c1nc2ccccc2[nH]1	-15%	2%	?	0	1%	3.3µM*
OCC#CCSc1nnc(-c2ccc(Br)cc2)o1	?	-2%	87%	-13	-8%	.
CC(=O)Nc1cccc(C(=O)N/N=C/c2c[nH]c3ccccc23)c1	19%	-2%	25%	21	5%	2.3µM*
COc1ccc(CSc2nncn2N)cc1[N+](=O)[O-]	0%	16%	39%	-26	5%	7.4µM*
Cc1cc(C)nc(SCC(=O)N2CCCCC2)n1	9%	6%	.	-30	9%[11.4 µM]	?
O=C(O)c1cc2c([nH]c1=O)CCCC2	-1%	1%	15%	44	2%	35%
COc1cccc(CNC(=O)c2ccc(-c3nc(CS(=O)(=O)c4ccccc4)c(C)o3)cc2)c1	.	.	.	-6	28µM*	.
Cc1nc(N2C(=O)c3oc4ccccc4c(=O)c3C2c2cccc(OCCC(C)C)c2)sc1C (stereo unspecified)	.	.	.	10	11%	.
COc1ccc(OC)c(NC(=O)CSc2nc(=O)n(Cc3ccccn3)c3c2CCC3)c1	?	8%	?	-34	4%	?
c1ccc2c(c1)OC(CCCN1CCCCC1)c1ccccc1S2 (stereo unspecified)	25µM*	-3%	13µM*	-29	-13%	10µM*
CCOC(=O)N1CCC(NC(=O)c2cc3cc4cc(OC)ccc4nc3o2)CC1	?	-8%	2.9µM*	-26	9%	7.4µM*
Cc1ccc(S(=O)(=O)Nc2c(NC3CCCCC3)c3ccccc3oc2=O)cc1	6%	2%	22%	-19	1%	8%
Cn1c(=O)[nH]c(=O)c2c1nc(N1CCCCCC1)n2CCCSc1nc2ccccc2o1	7%	0%	12µM*	-26	-9%	19%
Cc1cccc(C)c1NC(=O)C(NC(=O)CN1C(=O)c2ccccc2C1=O)c1ccccc1 (stereo unspecified)	13%	-8%	5%	12	-3%	i
CN(C)c1ccc2nc3ccc(=[N+](C)C)cc-3sc2c1	?	-4%	0.0067µM*	-104*	?	0.0067µM*!
C[C@H]1CN=C(N(C)C)N1CC1CCC(C(C)(C)C)CC1 (stereo partly specified)	?	-1%	7.4µM*	-10	-1%	?
COC(=O)[C@]1(Cc2ccccc2)N[C@H](c2ccc(SC3CCCCC3)c(OC)c2)[C@@H]2C(=O)N(C)C(=O)[C@@H]21	?	1%	.	96	.	.
CC1CCc2nc(N)c(C#N)c(-c3cccnc3)c2C1 (stereo unspecified)	?	18%	-24%	-66*	-12%	5%
SMILES	HCV inh	SARS PLP yeast	Pf growth 48h	HCMV inh	Sm TGR inh	Pf growth 96h
Cc1nc2sc(C(c3cccs3)N3CCN(c4ccccc4)CC3)c(O)n2n1 (stereo unspecified)	22%	1%	1%	-70*	3%	6%
O=C(CN1CCN(c2ccc(O)cc2)CC1)Nc1cc(S(=O)(=O)N2CCCC2)ccc1Cl	?	-1%	9.3µM*	?	?	?
CCc1ccc(/C=C2\SC(=S)N(CCC(=O)N3CCN(C)CC3)C2=O)cc1	10%	4%	-8%	-36	5%	-20%
CCOC(=O)c1cnn(-c2cccc(F)c2)c1C1CCNCC1	.	.	.	-5	45µM*	.
CC1CC(C)CN(C(=O)c2ccc(S(=O)(=O)N3CCCC3)cc2)C1 (stereo unspecified)	0%	-6%	6%	-20	-17%	32%
COc1cc(CNCc2ccccn2)ccc1OCc1cccc(Cl)c1	?	-8%	?	-3	-13%	?
CCN1CCN(C(=O)CS(=O)Cc2nc(-c3ccc(OC)cc3)oc2C)CC1 (stereo unspecified)	5%	7%	.	9	?	-98%
COC(=O)c1cccc(-n2nnnc2SCC(=O)Nc2cc(C)on2)c1	8%	-5%	-11%	-91*	-4%	.
O=c1[nH]cnc2nn(C3OC(CO)C(O)C3O)nc12 (stereo unspecified)	.	.	.	64	.	.
O=C(N1CCOCC1)C12OC3CC(CC(C3)O1)O2	.	.	.	67	.	.
CN1CCc2nc(NC(=O)c3cccc(S(=O)(=O)N4CCc5ccccc54)c3)sc2C1	?	-3%	5.9µM*	21	-5%	58%
CC(C)/C(=N/Nc1ccccc1[N+](=O)[O-])c1ccccc1	?	-1%	7%	-24	3%[57.1 µM]	8.3µM*
COc1ccc(S[C@]2(c3nc(C)no3)CC(=O)N(c3ccc(Cl)cc3)[C@@H]2c2ccc(OC)cc2)cc1	.	.	.	9	.	.
CCOc1ccccc1Nc1nc(-c2ccc(C)cc2)c(CC(=O)O)s1	.	.	.	63	40µM*	.
Cc1nnc(NC(=O)c2ccc(S(=O)(=O)N3CCCCC3C)cc2)o1 (stereo unspecified)	1%	0%	12µM*	25	8%	?
Cc1ccc(S(=O)(=O)N2CCOCC2)cc1C(=O)Nc1nc2ccccc2[nH]1	11%	8%	?	96	-3%	-92%

Screening results as filed in PubChem BioAssay.
